HPGD block: qHTS Assay for Inhibitors of HPGD (15-Hydroxyprostaglandin Dehydrogenase) | 15-hydroxyprostaglandin dehydrogenase [NAD(+)] (Homo sapiens), P15428 | purified HPGD, NADH fluorescence kinetic, PGE2 substrate | Potency, µM, without a hit: at the top dose activity change, negative = inhibition, actives largely listed as inhibitors | 150,000 tested, 4.3% active | AID 894, 2007; also: % is scaled to controls: 0 for no effect and ±100 for the full control effect
Target sequence (P15428 whole entry, looked up): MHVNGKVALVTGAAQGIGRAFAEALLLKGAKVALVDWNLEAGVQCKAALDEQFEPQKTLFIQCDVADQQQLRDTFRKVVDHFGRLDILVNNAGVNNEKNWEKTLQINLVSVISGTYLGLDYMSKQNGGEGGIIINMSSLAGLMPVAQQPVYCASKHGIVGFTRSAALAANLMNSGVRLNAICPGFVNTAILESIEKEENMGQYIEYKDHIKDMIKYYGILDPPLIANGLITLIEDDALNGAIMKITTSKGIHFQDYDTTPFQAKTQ
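20 nM HPGD preincubated 15 min at room temperature with compound in 50 mM Tris-HCl pH 8, 0.01% Tween 20. Started with 1 mM NAD+ and 30 uM prostaglandin E2; NADH fluorescence (360/450 nm) read 5 times over 30-s intervals, last minus first.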
ALDH1A1 block: qHTS Assay for Inhibitors of Aldehyde Dehydrogenase 1 (ALDH1A1); Potency, µM (series often up to 75.3 µM), without a hit: top-dose activity, negative = inhibition, hits mostly inhibitors; Purified ALDH1A1, NADH fluorescence, propionaldehyde substrate; 220,000 tested, 7.3% active; Aldehyde dehydrogenase 1A1 (Homo sapiens), P00352; AID 1030, 2008;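 also: plate controls were no enzyme wells and a reference inhibitor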
Target sequence (P00352 whole entry, looked up): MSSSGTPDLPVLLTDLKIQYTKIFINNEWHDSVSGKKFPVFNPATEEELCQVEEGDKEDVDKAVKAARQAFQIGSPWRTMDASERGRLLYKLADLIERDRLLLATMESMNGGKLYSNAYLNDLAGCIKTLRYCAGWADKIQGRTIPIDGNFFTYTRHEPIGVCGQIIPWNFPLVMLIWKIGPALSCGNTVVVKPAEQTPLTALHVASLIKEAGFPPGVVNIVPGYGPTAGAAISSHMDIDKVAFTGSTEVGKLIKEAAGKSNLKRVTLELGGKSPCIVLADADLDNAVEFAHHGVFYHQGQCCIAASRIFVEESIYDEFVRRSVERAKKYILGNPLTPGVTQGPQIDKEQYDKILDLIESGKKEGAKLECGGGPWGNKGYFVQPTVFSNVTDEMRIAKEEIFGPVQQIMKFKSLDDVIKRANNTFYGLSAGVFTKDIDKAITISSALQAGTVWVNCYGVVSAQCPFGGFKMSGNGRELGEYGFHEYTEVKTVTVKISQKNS
Lamin A splicing: qHTS Assay for Modulators of Lamin A Splicing | HeLa LMNA splicing GFP/RFP minigene ratio, 48 h | Potency, µM (highest dose often 46.1 µM), for inactives: top-dose ratio change, negative = inhibition, actives largely listed as inhibitors | 200,000 tested, 0.01% active | AID 1487, 2009; active = well fitted inhibition curve with a large enough effect in the signal ratio, with a control signal flat, not every such curve was filed as active; inconclusive = small, poorly fitted or top-dose-only effect, or effect the other way, or a change in a side signal; the % refers to the signal ratio; also: % is scaled to controls: 0 for no effect and ±100 for the full control effect
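Read-out is the ratio of GFP to DsRed2 object intensity, acquired by 488 nm laser-scanning cytometry on HeLa lamin A-EGFP minigene reporter cells. Compound incubation 48 hrs at 37 °C in Opti-MEM with 2% FBS; DMSO 0.5% final.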
HTT ATP protect: qHTS Multiplex Assay to Identify Dual Action Probes in a Cell Model of Huntington: Cytoprotection (ATP); PC12 HTT-Q103 induced, cytoprotection, ATP luminescence, 40 h; Potency, µM (top dose mostly 56.4 µM), inactives show cytoprotection (ATP increase), usual class: activators; 230,000 tested, 0.14% active; AID 1471, 2008; active = well fitted curve in the direction sought with a large enough effect; inconclusive = small, poorly fitted or top-dose-only effect, or another doubt; inactive = no such curve, though single readings can be large; an effect the other way counts as inactive or inconclusive; also: % of control where 0% means no effect; nearly all actives have a fitted effect of over 45% in size
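Quantitative HTS on tebufenozide-induced (100 nM) PC12 cells expressing HTTQ103 exon 1–GFP; compounds tested as a concentration series; survival measured via cellular ATP.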
HTT aggregate: qHTS Multiplex Assay to Identify Dual Action Probes in a Cell Model of Huntington: Aggregate Formation (GFP); 220,000 tested, 1.1% active; PC12 HttQ103-GFP aggregates, Acumen cytometry, 40 h; Potency, µM (titrated, usually from 46.1 µM), inactives show at the top dose activity change, negative = inhibition, hits mostly inhibitors; AID 1688, 2009; active = well fitted curve in the direction sought with a large enough effect; inconclusive = small, poorly fitted or top-dose-only effect, or another doubt; inactive = no such curve, though single readings can be large; an effect the other way counts as inactive or inconclusive; also: % is scaled to controls: 0 for no effect and ±100 for the full control effect; nearly all actives have a fitted effect of over 60% in size
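Quantitative HTS on tebufenozide-induced (100 nM) PC12 cells stably expressing polyQ103 Huntingtin exon 1–GFP. Reduction of bright GFP aggregates, detected by laser scanning cytometry after lysis, identified actives across the titration.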
Active calls of the source: *; u = inconclusive; x = no result given; [ ] = remark or other dose. An excerpt weighted towards active compounds, which were near 8.8% of everything screened. Unless noted, calls follow the shape of the dose curve; as a rule, active = well fitted inhibition curve with a large enough effect (not every such curve was filed as active); inconclusive = small, poorly fitted or top-dose-only effect, or another doubt; inactive = no such curve, though single readings can be large or run the other way. Potency is read from the fitted curve at half-maximal effect.

SMILES | HPGD block | ALDH1A1 block | Lamin A splicing | HTT ATP protect | HTT aggregate
CCc1ccc(S(=O)(=O)Nc2cc(SCC(=O)O)c(O)c3ccccc23)cc1 | x | 14µM* | x | u | 12%[9.22 µM]
O=C1c2oc3ccccc3c(=O)c2C(c2cccc(O)c2)N1CCCN1CCOCC1 (stereo not given) | -6% | u | -6% | -10% | 18%
Cc1ccc(/C=N/N(Cc2ccccc2)c2ccccc2)o1 | x | 20µM* | u | -28% | -3%
O=C(/C=C/c1ccc(Cl)cc1)N(Cc1cccs1)C1CCS(=O)(=O)C1 (stereo not given) | x | x | x | 9%[10 µM] | -2%[9.22 µM]
O=C1[C@H]2[C@H]3[C@H](O)[C@H](O)C/C(=N/OC[C@@H](O)COCc4ccco4)[C@@H]3CC[C@@H]2C(=O)N1C[C@@H]1CCCO1 | x | 2%[13.5 µM] | x | 3%[10 µM] | x
Cc1ccc(NC(=O)C(=O)NCC(c2ccc3c(c2)OCO3)N2CCOCC2)c(C)c1 (stereo not given) | x | x | 17%[46 µM] | x | x
C=CCOc1ccc(C2NC(=S)NC3=C2CCc2ccccc23)cc1 (stereo not given) | x | 1µM* | x | 17%[10 µM] | 12%[9.22 µM]
COc1cc(NC(=S)N2CCN(c3ccccn3)CC2)cc(OC)c1OC | x | u | x | -8% | 5%
CCCOc1ccc(C2NC(=S)NC(c3ccccc3)=C2C(=O)Nc2ccc(C)cc2)cc1OC (stereo not given) | -10% | 0.35µM* | -4% | 3%[10 µM] | 24%
O=Cc1s/c(=N\S(=O)(=O)c2ccccc2)n(CCCCl)c1Cl | x | u | u | -178% | 5µM*
COC(=O)c1c(NC(=S)Nc2ccc(F)cc2[N+](=O)[O-])sc2c1CCCCC2 | x | 4µM* | 6% | 20%[10 µM] | 15%
COCCCNCC#CCOc1ccc(OC)cc1 | x | 8.9µM* | u | -36% | 0%[9.22 µM]
O=S(=O)(NCCSc1nnnn1-c1ccccc1)c1cccs1 | -10% | 13µM* | -8% | -7%[0.074 µM] | 2%
COc1cccc([C@@H]2Oc3ccc(Br)cc3C(=O)[C@H]2OC(=O)NS(=O)(=O)c2ccc(C)cc2)c1 | -6% | 4% | x | -37% | x
CN(C)CCN1C(=O)C(O)=C(C(=O)c2cc3ccccc3o2)C1c1ccc(N(C)C)cc1 (stereo not given) | -12% | 28µM* | -17% | -7% | -26%
O=C(OC1CCOC1=O)c1ccc(N2CCCC2)c([N+](=O)[O-])c1 (stereo not given) | x | 14µM* | 12%[46 µM] | 28%[10 µM] | 16%
CN(C)S(=O)(=O)c1cccc(NC(=O)CSc2nncn2-c2ccccc2)c1 | x | u | -30%[46 µM] | 15% | -32%
Cc1cc(NC(=O)CSc2nc3cc(Cl)ccc3s2)no1 | -11% | 5% | 1% | 11% | -17%
[O-]/C(=C(\C(=S)Nc1cccc2ccccc12)[n+]1ccccc1)c1ccc2c(c1)OCCO2 | u | 10µM* | 21% | 15% | -11%[9.22 µM]
CC1(C)OC2CC3C4CC(F)C5=CC(=O)C=C[C@@]5(C)[C@@]4(F)C(O)C[C@@]3(C)[C@]2(C(=O)CO)O1 (stereo not given in full) | -4% | 0% | x | -31% | x
COC(=O)c1c(NC(C)=O)sc2c1CCCCC2 | 28µM* | 16µM* | 13% | -17%[10 µM] | 0%
Nn1c(SCc2cccc(C(F)(F)F)c2)nnc1-c1ccco1 | -18% | 22µM* | -4% | 0% | 25%
COc1ccc(-c2nc3sc(CCNC(=O)C(=O)Nc4cccc(NC(C)=O)c4)c(C)n3n2)cc1 | x | x | 28%[46 µM] | x | x
Cc1ccc(NC(=S)NCCc2ccccc2)nc1 | x | 10µM* | u | x | 0%
CCN(CC)C(=O)CSc1nc2ccc(NC(=O)CSc3nccn3C)cc2s1 | 32µM* | u | u | -24%[10 µM] | -22%
SMILES | HPGD block | ALDH1A1 block | Lamin A splicing | HTT ATP protect | HTT aggregate
CC1CCN(C(=O)c2cc(N3C(=O)C4C5CCC(C5)C4C3=O)ccc2Cl)CC1 (stereo not given) | x | 0% | x | -35% | 2%
CCCCOc1cccc(C(=O)NNC(=S)NC2CCCCC2)c1 | -11% | -15% | u | 15%[10 µM] | u
COc1ccc(NC(=O)N2CCN(c3ccc([N+](=O)[O-])cc3)CC2)cc1 | x | -8% | 7%[46 µM] | -4%[10 µM] | 7%[9.22 µM]
FC(F)(F)c1cc(-c2ccco2)nc(N2CCN(Cc3ccccc3)CC2)n1 | -19% | 22µM* | -19% | 31% | 1%
COC(=O)CC1C(=O)NCCN1C(=O)CSc1nc2ccccc2s1 (stereo not given) | x | 18µM* | x | -33% | 9%
CCOCC(=O)N1CCN(c2cccc(Cl)c2)CC1 | x | 3.2µM* | x | -32% | 4%[9.22 µM]
COc1cccc(OC)c1OCCCOc1ccc([N+](=O)[O-])cc1Cl | 16µM* | -2% | u | 16%[10 µM] | -8%
CCc1cc2ccc(C)cc2nc1SCC(=O)c1ccc(NC(C)=O)cc1 | 8.9µM* | 25µM* | 11% | -60% | 1%
CCN(CC)CC(=O)n1c2c(c3ccccc31)CCCC2 | -10% | 32µM* | 9% | -3% | -8%
CC(NC(=O)OC(C)(C)C)C(=O)Oc1cc2oc(=O)cc(-c3ccccc3)c2cc1Cl (stereo not given) | u | u | -29% | -27%[10 µM] | 6.3µM*
c1ccc(Cn2nnc3c(N4CCCCCC4)ncnc32)cc1 | 32µM* | u | u | 13%[10 µM] | -12%
CC(C)C(OC(=O)c1ccco1)C(=O)NC1CCCCC1 (stereo not given) | -3% | 9% | 12% | 16%[10 µM] | 15%
O=C(Nc1ccccc1Cl)c1cccc(COc2cc(Cl)ccc2Cl)c1 | u | 3% | 27% | -23% | -6%
CCc1ccc(C(=O)c2ccccc2C(=O)O)s1 | 0% | 4% | -3% | -11% | -7%
Cc1ccc(C)c(NC(=O)CN2CCN(C3CCCCC3)C(=O)C2=O)c1 | x | x | -9%[46 µM] | x | x
CCN(CC)S(=O)(=O)c1ccc2c(c1)nc(CCC(=O)Nc1ccc3c(c1)OCO3)n2CC | -11% | 2.8µM* | u | 24%[10 µM] | 17%
CCOc1ccc(N2C(=O)CC(NCCNc3ccc([N+](=O)[O-])cn3)C2=O)cc1 (stereo not given) | x | 0.89µM* | 15%[46 µM] | -9% | -19%
N#CCCn1c(=O)cnc2cnc(N3CCNCC3)nc21 | u | u | x | -7% | x
O=C(NN1C(=O)/C(=C\c2ccc(O)c([N+](=O)[O-])c2)SC1=S)c1ccccc1Cl | x | 14µM* | x | 0%[10 µM] | 11%[9.22 µM]
O=C(Nc1ccccc1N1CCCCC1)c1cccs1 | -3% | -7% | u | 9%[0.074 µM] | -2%
CC12C=C(/C=C/CCc3ccco3)C(C)(C1)C(CCc1ccco1)CC2=O (stereo not given) | x | 4µM* | x | 1%[10 µM] | x
COc1ccc(OC)c(-c2noc(N3CCN(c4ccc(Cl)cc4)CC3)n2)c1 | x | x | -13%[46 µM] | x | x
COc1ccc(-c2[nH]ncc2CN2CCCC2c2nonc2C)c(F)c1 (stereo not given) | x | u | 15%[46 µM] | 28%[10 µM] | 19%[9.22 µM]
COc1cc(/C=C/C(=O)N2CCCCC2=O)cc(OC)c1OC | -7% | u | x | -4%[1.9 µM] | x
